# sPLA2-III inh: human group III sPLA2 inhibitors, primary screen, biochemical, QFRET, BODIPY PC-A2 liposome substrate. Group 3 secretory phospholipase A2 (Homo sapiens), Q9NZ20. QFRET BODIPY PC-A2 liposome hydrolysis, fluorescence. inhibition, % at 12.2 µM. 370,000 compounds, 0.56% hits. AID 743126, 2013;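 active = inhibition above mean plus 3 SD of compounds lying within the high and low control bounds, cut at about 19% in these data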;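 also: 0% = median of test compound wells and 100% = no enzyme DMSO wells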
# ADAM10 inh: human ADAM10 inhibitors, primary screen, biochemical, QFRET, HTS | Disintegrin and metalloproteinase domain-containing protein 10 (Homo sapiens), O14672 | recombinant ADAM10, EDANS/DABCYL FRET peptide cleavage, 3 h | inhibition, % at 7 µM | 370,000 compounds, 0.62% hits | AID 720582, 2013;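 active = inhibition above a per-campaign cutoff equal to the mean of compounds falling between control-based bounds plus 3 SD, cut at about 20% in these data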;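 also: 0% = DMSO wells while the 100% control is not disclosed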
# Target sequence (O14672 214-748 limits assumed): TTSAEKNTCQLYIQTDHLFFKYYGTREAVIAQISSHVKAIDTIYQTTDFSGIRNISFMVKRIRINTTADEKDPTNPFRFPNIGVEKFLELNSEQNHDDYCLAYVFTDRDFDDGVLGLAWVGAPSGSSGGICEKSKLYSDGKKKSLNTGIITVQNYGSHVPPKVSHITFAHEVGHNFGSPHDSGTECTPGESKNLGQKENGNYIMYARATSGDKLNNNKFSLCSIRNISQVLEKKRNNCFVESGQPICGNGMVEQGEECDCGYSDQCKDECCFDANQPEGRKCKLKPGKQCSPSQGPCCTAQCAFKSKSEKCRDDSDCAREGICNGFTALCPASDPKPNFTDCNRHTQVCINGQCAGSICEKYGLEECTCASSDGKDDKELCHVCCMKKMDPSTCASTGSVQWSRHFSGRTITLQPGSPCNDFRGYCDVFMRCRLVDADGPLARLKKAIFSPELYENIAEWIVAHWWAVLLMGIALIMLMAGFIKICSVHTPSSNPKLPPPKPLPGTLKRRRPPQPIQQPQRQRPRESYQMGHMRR
# KLK7 zymogen act: proKLK7 zymogen activators, primary screen, biochemical, fluorescence intensity. Kallikrein-7 (Homo sapiens), P49862. 370,000 compounds, 0.9% hits. purified proKLK7, EDANS-DABCYL substrate fluorescence; 100% is mature enzyme control, 0% vehicle. activation, % at 7 µM;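 active = activation above the mean of all tested compounds plus 3 SD, computed per campaign excluding outliers beyond control limits, cut at about 13% in these data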
# PLC-gamma1 inh: PLC-gamma1 enzyme inhibitors, primary screen, biochemical, fluorescence, purified enzyme; 1-phosphatidylinositol 4,5-bisphosphate phosphodiesterase gamma-1 (Homo sapiens), P19174; fluorogenic substrate; inhibition, % at 12.2 µM; 370,000 compounds, 0.84% hits; AID 720700, 2013
# ADAM17 inh: ADAM17 inhibitors, primary screen, biochemical, QFRET; AID 720648, 2013; Disintegrin and metalloproteinase domain-containing protein 17 (Homo sapiens), P78536; 370,000 compounds, 0.83% hits; inhibition, % at 6.95 µM; recombinant ADAM17, EDANS/DABCYL FRET peptide cleavage;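 active = inhibition above the mean of compounds lying between control limits plus 3 SD, set per campaign, cut at about 8.5% in these data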;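 also: 0% = DMSO-only wells as the low control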
# PLCb3 inh: human PLC-beta3 inhibitors, primary screen, biochemical, fluorescence; Purified PLC-beta3, fluorogenic substrate; AID 720704, 2013; 370,000 compounds, 0.18% hits; inhibition, % at 12.2 µM; in the data active = inhibition above about 11%;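 also: 0% = median of compound wells on plate and 100% = full blocker control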
# PLCgamma1 ctr: PLC-gamma1 enzyme inhibitors, counter-screen for PLC-beta3 inhibitor project, biochemical, fluorescence; inhibition, % at 12.3 µM; shares compounds with PLC-gamma1 inh; purified PLC-gamma1, fluorogenic substrate; 3,300 compounds, 3.1% hits; AID 743258, 2014
# PLCbeta3 conf: PLC-beta3 inhibitor confirmation, biochemical, fluorescence, purified enzyme; shares compounds with PLC-gamma1 inh; fluorogenic substrate fluorescence; inhibition, % at 12.3 µM; 3,300 compounds, 1% hits; in the data active = inhibition above about 11%
# * = called active by the depositor; / = no result shown. Shown are actives, neighbours in structure and some others; about 3.4% of the full set was active somewhere. Rule as the data show it, unless noted: active = inhibition above about 9.5%; inactive = the rest.
SMILES,sPLA2-III inh,ADAM10 inh,KLK7 zymogen act,PLC-gamma1 inh,ADAM17 inh,PLCb3 inh,PLCgamma1 ctr,PLCbeta3 conf
COC(=O)c1cccc(NC(=O)Nc2ccc(Cl)cc2Cl)c1,7,11,-1,9.9*,8,2,7,4
CCOC(=O)CC1C(=O)NCCN1C(=O)c1ccc(Cl)cc1Cl (configuration not stated),3,-1,0,17*,6,2,-2,1
CCC(C)(O)C(=O)N[C@H]1CCCN1C(=O)/C=C/c1ccccc1 (some centres not stated),12,10,0,11*,4,4,-8,-23
COCc1cc(N2CCN(C(=O)OC(C)(C)C)C[C@H]2C)ccc1N1CCS(=O)(=O)CC1,2,-8,0,-3,-3,-3,/,/
Cc1cc(C)cc(NC(=O)CCOc2ccccc2)c1,-1,-1,-1,2,-3,-6,/,/
CCOC(=O)C1(C)CCN1C(=O)c1ccc(C)cc1 (configuration not stated),11,7,0,9.8*,7,16*,-2,2
O=C1CN(C(=O)c2ccccc2[N+](=O)[O-])C(c2ccccc2)c2cc(Br)ccc2N1 (configuration not stated),3,4,0,9.7*,1,-5,-3,-9
CC(=O)Nc1ccc(CNc2nc(NC(C)C)nc3ccsc23)cc1,5,-40,0,11*,-7,-4,2,-4
CC1=C(C(=O)N(C)C)CC(CC(=O)NCC2CCCCC2)C(=O)N1CCC1=CCCCC1 (configuration not stated),0,2,0,11*,0,4,-3,0
[O-]C1=N/[N+](=C/c2ccccc2Cl)CC1,6,5,0,11*,8,7,-6,-2
CCOC(=O)c1cccc(S(=O)(=O)N2CCCC2)c1,9,9,0,10*,5,9,-8,-1
O=C(c1cccc([N+](=O)[O-])c1)N1CCN(c2ccc(Cl)cc2)CC1,8,10,-1,11*,-1,2,2,-1
CC(=O)Nc1ccc(CNc2nc(NCC3CC3)nc3ccsc23)cc1,-13,-19,0,5,-5,4,/,/
O=C(CN1C(=O)CCSc2ccccc21)Nc1ccc(Cl)cc1,-3,-4,1,-1,-3,1,/,/
O=C(Nc1ccccc1)c1ccc(S(=O)(=O)NCc2cccnc2)cc1,-2,1,0,10*,5,-93,-1,2
COc1ccc(-c2csc(=NCCO)n2-c2ccccc2)cc1,19,8,0,10.0*,-6,-4,-3,-1
O=C(O)C1CCCCC1C(=O)Nc1cc(C(F)(F)F)ccc1Cl (configuration not stated),6,7,0,10.0*,4,-4,-3,-6
O=C(c1ccc(CS(=O)Cc2ccc(Cl)cc2)o1)N1CCN(c2ccc(F)cc2)CC1 (configuration not stated),-9,6,0,9.5*,8,-4,-2,-2
CC(=O)Nc1ccc(NC(=O)CCCc2c[nH]c3ccccc23)cc1,-23,-3,0,-1,-2,3,/,/
CC(NC(=O)c1ccc([N+](=O)[O-])cc1Cl)C1CC2CCC1C2 (configuration not stated),19,12,-1,11*,4,7,-3,0
COc1ccc(-c2noc3c2-c2nc(C(C)C)sc2CC3)cc1,2,5,0,11*,3,1,-6,-4
Cc1ccc(Nc2nc(Oc3ccc(=O)[nH]n3)nc(N(C)C)n2)cc1,4,-8,0,10.0*,2,3,-8,-1
CCOC(=O)c1c(-c2ccccc2)csc1NC(=O)CSc1ccccc1,-22,8,-1,5,0,4,/,/
COc1ccc(/C=N/Nc2ccc(C(F)(F)F)cc2[N+](=O)[O-])cc1O,5,0,-1,11*,3,7,3,3
CCOC(=O)CCCNC(=O)O[C@@H]1CC[C@@]23CCCN2C(=O)CCC[C@H]3C1,4,2,/,2,-1,7,/,/
SMILES,sPLA2-III inh,ADAM10 inh,KLK7 zymogen act,PLC-gamma1 inh,ADAM17 inh,PLCb3 inh,PLCgamma1 ctr,PLCbeta3 conf
CC(Sc1ccc2c(c1)OCCO2)C(=O)Nc1ccc(N2CCOCC2)cc1 (configuration not stated),3,4,0,13*,1,-3,-5,-1
CC(C)Oc1ccc(C(=O)Nc2ccc(NC(=O)c3ccco3)c(Cl)c2)cc1,-5,-14,0,-2,-4,15*,-23,-1
C/C(=N\N=C(/N)SC1CC(=O)N(c2ccc(Cl)c(Cl)c2)C1=O)c1cccs1 (configuration not stated),-19,-3,0,-1,-2,1,/,/
C=CCn1c(SCc2ccc(C#N)cc2)nnc1-c1ccco1,2,0,0,-2,1,0,/,/
COc1ccc(C(=O)C2CCCN(C(=O)CSC)C2)cc1OC (configuration not stated),8,1,0,14*,1,8,-3,0
Nn1c(SCC(=O)Nc2ccc(S(=O)(=O)Nc3nccs3)cc2)nnc1-c1ccco1,-13,-3,0,-1,-1,-2,/,/
C#CCCN([C@H](C(=O)OC)C(C)CC)S(=O)(=O)c1ccccc1Br (some centres not stated),-1,11,1,3,8,2,/,/
O=C(Nc1cc(S(=O)(=O)Nc2ccccc2Cl)ccc1O)c1cc2c(s1)CCCC2,-15,-2,0,-6,-5,-22,/,/
CCN(CC)CC(=O)c1c[nH]c2ccccc12,-1,-6,0,-4,-7,-4,/,/
COc1ccc(CN2C(=O)[C@@](O)(c3cccn3C)c3cc(Br)ccc32)cc1,-14,11,0,3,2,3,/,/
Cc1cccc(C)c1NC(=O)C1C2C=CC(C2)C1C(=O)NCc1ccccn1 (configuration not stated),3,-6,0,2,-2,3,/,/

# Source: PubChem BioAssay (The Scripps Research Institute Molecular Screening Center)
